PubChem BioAssay AID651661 (Broad Institute, 2012)
About 2,300 (0.66%) of roughly 350,000 compounds were called active.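 Rule for the calls: active = mean inhibition of at least 50% after viability correction, with every replicate also passing that limit; inconclusive = mean reaches 50% but only one of two replicates passes; inactive = the rest.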 The entries come from a sample that favours actives as a whole.

Assay: EWS/Fli-driven NR0B1 reporter inhibitors, primary screen, A673 cells, NR0B1 luciferase, luminescence, MLPCN library (AID 651661);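 note: firefly luciferase signal divided by Alamar Blue viability fluorescence both relative to DMSO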
Conditions: viability-normalised, at 12.6 µM, stronger effect = higher value

| Structure (SMILES) | inhibition |
| --- | --- |
| CCOCCC(=O)Nc1ccc2c(c1)c(=O)n(C)n2-c1ccc2ccccc2c1 | 56.3% (active) |
| C[C@H]1CN([C@@H](C)CO)C(=O)c2ccccc2-c2ccccc2CO[C@H]1CN(C)Cc1ccc(-c2ccccc2)cc1 | 8.23% (inactive) |
| CN(C)CC#Cc1ccc([C@@H]2[C@H](CO)N3CCCCN(C(=O)Nc4ccc(F)cc4)C[C@@H]23)cc1 | -2.85% (inactive) |
| CCC(=O)N1C[C@H](C)[C@@H](OC)CN(C)C(=O)c2cc(NC(=O)c3cnccn3)ccc2OC[C@@H]1C | 2.51% (inactive) |
| Cc1nc(N=C(N)N)nc2c(C)cccc12 | 34.9% (inactive) |
| CCOC(=O)c1c(NC(=O)CSc2nccc(=O)[nH]2)sc(C)c1C | 1.69% (inactive) |
| CCC(=O)N(C)C[C@H]1Oc2cc(C#CCOC)ccc2S(=O)(=O)N([C@H](C)CO)C[C@H]1C | -9.57% (inactive) |
| C[C@@H]1CCCCO[C@@H](CN(C)Cc2ccncc2)[C@H](C)CN([C@H](C)CO)C(=O)c2cc(NC(=O)CCC(F)(F)F)ccc2O1 | -2.85% (inactive) |
| C[C@H](CO)N1C[C@H](C)[C@H](CN(C)CC2CCCCC2)OCCCC[C@H](C)Oc2ccc(NS(=O)(=O)c3ccc(F)cc3)cc2C1=O | -7.04% (inactive) |
| Cc1cccc(NC(=O)C(C)SCc2ccccc2)c1 (stereo unspecified) | -20.7% (inactive) |
| CCCN1CCN(CCCNC(=O)CN2C(=O)COc3ccccc32)CC1 | 5.75% (inactive) |
| Cc1ccccc1S(=O)(=O)N1[C@@H]2CNC[C@H]1C2c1ccc(-c2cccnc2)cc1 (stereo partly specified) | -4.81% (inactive) |
| COCC(=O)Nc1ccc2c(c1)OC[C@@H](C)N(CCc1ccccc1)C[C@H](C)[C@@H](OC)CN(C)C2=O | 53.4% (active) |
| COc1ccc(-c2nc3ccc(Br)cn3c2Cc2ccc(C)cc2)cc1OC | -33.3% (inactive) |
| COc1ccc2c3c(n(C)c2c1)[C@H](CO)N(Cc1ccccc1Cl)CC31CN(C(=O)CN(C)C)C1 | 6.01% (inactive) |
| COc1ccc(CN(C)C[C@H]2OCCCC[C@H](C)Oc3ccc(NS(C)(=O)=O)cc3C(=O)N([C@H](C)CO)C[C@@H]2C)cc1 | 1.53% (inactive) |
| CC[n+]1cc(C)ccc1/C=C/c1ccc(N(C)C)cc1 | 57.5% (active) |
| COc1ccc(-c2cc(NC=O)c3ncc(-c4ccccc4)n3c2)cc1OC | 12.5% (inactive) |
| C#CCNc1ccc(C(=O)OCC)cc1 | -46.2% (inactive) |
| CCCN1C[C@@H](C)[C@H](OC)CN(C)C(=O)c2cc(NC(=O)CC)ccc2OC[C@@H]1C | -0.843% (inactive) |
| CCCNC(=O)N1CC2(C1)[C@@H](c1ccccc1)[C@@H](CO)N2C(=O)CC1CC1 | 2.39% (inactive) |
| Cc1cccc(NC(=O)c2nc(S(=O)(=O)Cc3ccccc3)ncc2Cl)c1 | 56.5% (active) |
| COc1ccccc1NC(=O)N1CC(=O)N2[C@H](C1)[C@H](c1ccc(C#Cc3ccccc3)cc1)[C@@H]2CO | 0.577% (inactive) |
| CCCc1cc(=O)[nH]c(SCC(=O)c2c(N)n(CC(C)C)c(=O)n(C)c2=O)n1 | 61.7% (active) |
| Cc1ccc(CS(=O)(=O)c2ncc(Cl)c(C(=O)Nc3nnc(C)s3)n2)cc1 | 67.7% (active) |
| CC(=O)Nc1ccc(C=Cc2ccc([N+](=O)[O-])cc2)cc1 | -72.7% (inactive) |
